# PI4K2A inh: inhibitors of human PI4K2A. Q9BTU6. purified PI4K2A, ADP-Glo luminescence, 1 h; active compounds read low. activity change, negative = inhibition, % at 76.9 µM. actives 0.13% (n = 420,000); in the data active means activity change below about -50%; inconclusive means mostly about -30% to -49%;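 further: -100% = wells without enzyme as full effect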
#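 PI4K2A activity was measured by ADP-Glo luminescence: enzyme (4 ug/mL stock) and phosphatidylinositol (1.2 mM stock) in Tris pH 7.5/MgCl2/EGTA/Triton X-100 buffer were reacted with ATP (300 microM stock) for one hour at ambient temperature.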
# Integrin act MD: activates integrin-mediated alleviation for muscular dystrophy; Potency, µM (titrated, usually from 38.3 µM), for the others: top-dose activation, usual class: activators; AID 624291; alpha7betagal myoblasts, beta-gal FDG fluorescence, 48 h; actives 0.064% (n = 350,000);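 further: potency means the concentration at half of the fitted maximal effect; 100% = response of the positive control SU9516; nearly all actives have a fitted effect of over 60% in size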
#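 Alpha7betagal+/- myoblasts (passage 13) were plated 16-24 hr, then exposed to compounds (1:260 dilution of DMSO stock) for 48 hours at 37C. After MPER lysis, β-galactosidase reporter activity was read as FDG fluorescence (ex 480/em 540) after 30 minutes.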
# LDHA block: blocks human lactate dehydrogenase A; P00338; purified LDHA, NADH/diaphorase-resazurin fluorescence; active compounds read low; activity change, % (values are at about 110 or 230 µM); actives 0.15% (n = 480,000); AID 1347041; in the data active means activity change below about -30%; inconclusive means mostly about -25% to -30%;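 further: plate controls were DMSO wells for no effect and wells without enzyme for full effect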
#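 Human LDH5 at 2 nM final in Tris HCl pH 7.4 with 0.06 mM NADH and 0.2 mM pyruvate, reacted 5 minutes at room temperature. Remaining NADH coupled via diaphorase/resazurin; resorufin fluorescence read at 0 and 20 minutes, normalized to enzyme-free and DMSO wells.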
# TrxR1 inh: inhibitors of rat thioredoxin reductase 1. O89049. recombinant rTrxR1, NADPH fluorescence consumption, selenite substrate. Potency, µM (series often up to 114 µM), for the others: top-dose activity change, negative = inhibition, actives largely listed as inhibitors. actives 1% (n = 390,000). AID 588453; further: potency means the concentration at half of the fitted maximal effect; nearly all actives have a fitted effect of over 65% in size
#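 Rat TrxR1 (90 nM in the dispensed reagent) was pre-reduced with 400 uM NADPH for 5 min at room temperature, then incubated with compound for 15 min. After 400 uM selenite was added, NADPH fluorescence (Ex 340/Em 450 nm) was followed for 8 min.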
# GALK inhibitor: inhibitors of human galactokinase | Potency, µM (titrated, usually from 57.5 µM), without a hit: at the highest dose activity change, negative = inhibition, hits mostly inhibitors | Purified GALK, Kinase-Glo residual ATP luminescence | actives 0.007% (n = 270,000); further: potency means the concentration at half of the fitted maximal effect
# Target sequence (P51570 whole entry, looked up): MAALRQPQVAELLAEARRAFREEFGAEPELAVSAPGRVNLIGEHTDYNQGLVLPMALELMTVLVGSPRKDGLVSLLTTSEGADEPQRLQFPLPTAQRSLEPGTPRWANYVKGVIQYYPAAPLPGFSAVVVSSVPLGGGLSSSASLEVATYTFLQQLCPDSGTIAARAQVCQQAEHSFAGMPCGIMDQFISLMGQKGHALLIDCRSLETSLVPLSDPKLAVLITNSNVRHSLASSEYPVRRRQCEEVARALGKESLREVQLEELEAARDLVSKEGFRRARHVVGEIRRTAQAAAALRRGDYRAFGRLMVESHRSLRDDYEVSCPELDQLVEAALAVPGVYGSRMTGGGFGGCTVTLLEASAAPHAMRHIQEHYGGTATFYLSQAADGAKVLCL
#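 Quantitative HTS: GALK 5 nM, ATP 35 uM, galactose 100 uM, 1 h room temperature, then luciferase-based ATP detection.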
# TrxR1 substrate: is turned over as a substrate by rat TrxR1; AID 588456; actives 0.01% (n = 390,000); Potency, µM (doses to about 114 µM), for inactives: top-dose activity change, negative = substrate turnover; purified TrxR1 substrate turnover, NADPH consumption readout; further: potency means the concentration at half of the fitted maximal effect; nearly all actives have a fitted effect of over 50% in size
#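 Rat TrxR1, dispensed at 90 nM, was prereduced with 400 uM NADPH (final) for 5 min at ~22 deg C, then incubated with compound 15 min before 400 uM selenite. A first-read NADPH fluorescence drop versus no-compound background flagged substrates.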
# The depositor's hits bear a star; ? = inconclusive; . = no result given; [ ] = another dose, or the depositor's remark. Most compounds without a hit are left out; they make up all but 1.1% or so of the library. Unless noted, the call rests on the fitted dose curve; in most records, active means well fitted curve in the direction sought with a large enough effect; inconclusive means small, poorly fitted or top-dose-only effect, or another doubt; inactive means no such curve, though single readings can be large; an effect the other way counts as inactive or inconclusive. Unless noted, on the % scale 0 is the no-effect control and ±100 the full control effect.
SMILES,PI4K2A inh,Integrin act MD,LDHA block,TrxR1 inh,GALK inhibitor,TrxR1 substrate
Cc1cc(C)c(C(=O)OCC(=O)N2CCN(S(=O)(=O)c3ccc4ccccc4c3)CC2)c(C)c1,.,.,7,.,.,.
CCOC(=O)c1c(N)sc(=S)c2c1CCC2,-20,9%,1,71µM*,1%,-14%
CC(=O)N(CCC(c1ccccc1)c1ccco1)Cc1cccs1 (stereo unspecified),-2,-9%,1,25µM*,.,-1%
O=C(NCC(c1ccco1)N1CCOCC1)c1cc(=O)c2cc(Br)ccc2o1 (stereo unspecified),.,.,-31*,.,.,.
CNC(=S)NNC(=O)C1CCCCC1,.,.,-6,.,.,.
O=C(NC(N1CCCC1)C(Cl)(Cl)Cl)c1ccccc1 (stereo unspecified),-1,-8%,2,32µM*,-1%,2%
CC(C(=O)Nc1ccc(OC(F)F)c(Cl)c1)n1cccn1 (stereo unspecified),.,.,14,.,.,.
O=C1C2=C(Nc3ccccc3SC2c2ccc(O)cc2)c2ccccc21 (stereo unspecified),.,.,-2,.,.,.
COC(=O)C(=C/C(C)=C/c1cccnc1)C(=O)OC,-2,-67%,-7,56µM*,-2%,-7%
O=C1NC(=S)S/C1=C\c1ccc(SCc2ccco2)o1,-28,-26%,-6,8.9µM*,.,-3%
O=C1OC(CN(Cc2ccccc2)Cc2ccccc2)CN1N=Cc1ccc([N+](=O)[O-])o1 (stereo unspecified),-3,-13%,-3,56µM*,.,-15%
COCCN1C(=O)C(=O)/C(=C(/O)c2ccc(OCC(C)C)cc2C)C1c1cccnc1 (stereo unspecified),.,.,11,.,.,.
CCCCCCCCOC(=O)c1cc([N+](=O)[O-])c(Sc2ncnc3nc[nH]c23)c([N+](=O)[O-])c1,25,-56%,7,40µM*,.,-7%
Cc1cc(C)c(S(=O)(=O)NCC23C=CC(O2)C2C(=O)N(c4ccccc4)C(=O)C23)c(C)c1 (stereo unspecified),4,0%,3,14µM*,-1%,-13%
CCCN1CCN(c2nnc(-n3cccc3CN3CCN(C4CCCCC4)CC3)s2)CC1,.,.,-24,.,.,.
COCc1cnc2c(c1SCC(=O)NC1CCCC1)c(=O)n(C)c(=O)n2C,.,.,14,.,.,.
O=C(/C=C/c1ccco1)NCC(=O)N/N=C/c1ccc([N+](=O)[O-])cc1,?,20%,-4,45µM*,1%,-10%
CC(C)(C)c1cc(CN(CCO)CCO)cc(C(C)(C)C)c1O,19,-12%[7.66 µM],17,3.5µM*,-2%,0%
O=C(Nc1ccc(Cl)cc1Cl)c1cccc(N2C(=O)C=CC2=O)c1,6,-48%,-8,2µM*,-4%,5%
CCN(CC)CC(=O)Nc1cc(N(C)C)nc2ccccc12,4,14%,-33*,8%[57.1 µM],.,13%[57.1 µM]
CCOc1cccc(C(=O)NC(=S)Nc2cccnc2)c1,5,-21%,-3,-59%,.,11%[57.1 µM]
O=C(/C=C/c1cccnc1)c1ccc2cccc3c2c1CC3,.,.,-1,.,.,.
O=C(c1cccc(Cl)c1Cl)N(Cc1ccco1)Cc1cccs1,.,.,0,13µM*,.,1%
N#CC(C#N)=C1C=CC=CN1/C(=C\c1ccccc1)C(=O)c1cccs1,-2,12%,2,0.45µM*,.,9%
Cc1cc(NC(=O)C(C)Sc2nnc(C)n2-c2ccccc2C)no1 (stereo unspecified),.,.,-6,.,.,.
CC(C)(C)c1ccc(-c2nc3ccccc3s2)cc1,.,.,2,.,.,.
CCOc1ccc(/C=C2\CCc3ccccc3C2=O)cc1,?,16%,-2,-17%,14%,-17%
O=C(Nc1ccc2nc(-c3ccc(Br)o3)[nH]c2c1)c1cccs1,5,-13%,-5,16µM*,-2%,-1%
CCCS(=O)(=O)c1c(S(=O)(=O)CCC)c2c(C)cccn2c1C(=O)OC,-3,-22%,-6,25µM*,.,14%
Cc1ccccc1-c1nc2cc(NC(=O)c3ccco3)ccc2o1,.,.,-11,.,.,.

# Screening results: PubChem BioAssay, National Center for Advancing Translational Sciences (NCATS)
